# Experimental data: PubChem BioAssay AID1347076 (National Center for Advancing Translational Sciences (NCATS), 2019)
# Out of some 400,000 compounds screened, about 13,000 (3.2%) were called active. Inconclusive results (about 18%) are left out. The call rests on the fitted dose curve; in most records, active means well fitted cell-killing curve with a large enough effect; inconclusive means small, poorly fitted or top-dose-only effect, or effect the other way; inactive means flat fitted curve, though single readings scatter. What follows is part of a selection rich in actives, with near analogues and random picks from the rest.
# Assay: qHTS assay for MDR1-selective chemotherapeutics: Primary screen using the drug-selected MDR subline cells KB-V1; further: nearly all actives have a fitted effect of over 60% in size
# Details: KB-V1 MDR cells viability, CellTiter-Glo, 72 h; series mostly up to 46.1 µM; activity change, negative = cytotoxicity: at the top concentration
# Outline: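 KB-V1 cells (P-gp-expressing MDR subline of KB-3-1) in phenol-red-free DMEM with 10% FBS were exposed to library compounds over a concentration series for 72 h at 37 degrees C. Viability read by CellTiter-Glo luminescence; concentration-effect curves fitted after normalization.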
# On the % scale 0 is the no-effect control and ±100 the full control effect; potency means the concentration at half of the fitted maximal effect.
SMILES,"activity change, negative = cytotoxicity",Potency
O=C(OC/C=C/CSc1nnc(-c2cccc3ccccc23)o1)c1ccc(F)cc1,-4.97% (inactive),
CC(C)c1cccc(C(C)C)c1Nc1cn[nH]c1,13.2% (inactive),
CC(C)C(=O)N1CCN(c2nc(-c3ccccc3)c3c(c2C#N)CC(C)(C)OC3)CC1,15.4% (inactive),
COc1ccc(-c2cc3c(c4c2ccn4C)C2CCC3C2)cn1 (stereo not drawn),-1.27% (inactive),
CC1CN(c2nc(Nc3ccccc3)nc(N)c2[N+](=O)[O-])CC(C)O1 (stereo not drawn),-8.14% (inactive),
C=CCn1c(SCc2c(C)noc2C)nc2sc3c(c2c1=O)CCC(C)C3 (stereo not drawn),,4.61 µM (active)
COc1ccc(S(=O)(=O)Nc2ccc3oc(C)c(C(C)=O)c3c2)cc1,,2.59 µM (active)
COc1ccc(N(CC(=O)N2CCCCCC2)S(=O)(=O)c2ccccc2)cc1,-14.8% (inactive),
COc1cc(C(=O)NNC(=O)c2ccc(S(=O)(=O)N3CCCCC3)cc2)cc(OC)c1OC,14.7% (inactive),
CCC(=O)N1c2ccccc2CC1C(=O)N1CCN(c2cccc(OC)c2)CC1 (stereo not drawn),-2.51% (inactive),
COc1ccccc1N1CCN(C(=O)c2cc(=O)c3cc(C)cc(C)c3o2)CC1,,0.206 µM (active)
CN(C)C(CNC(=O)c1cccc(S(=O)(=O)N2CCc3ccccc3C2)c1)c1ccccc1 (stereo not drawn),5.99% (inactive),
O=C(CCc1nc2sc3c(c2c(=O)[nH]1)CCCC3)NCC(=O)Nc1ccccc1Br,-26.1% (inactive),
CC1=C(C(=O)OCC(C)C)C(c2ccc(OCc3ccccc3)cc2)N2C(=O)CCSC2=N1 (stereo not drawn),-14.8% (inactive),
CCOC(=O)C1C(=O)NC(N2CCN(c3ccccc3)CC2)=NC1c1ccco1 (stereo not drawn),6.85% (inactive),
Cc1ccc(C)n1NC(=O)c1ccc([N+](=O)[O-])cc1,8.09% (inactive),
CCOC(=O)C1=CCC2C(=O)N(Cc3ccccc3)C(=O)C12 (stereo not drawn),11.2% (inactive),
O=[N+]([O-])c1ccc(NCCCN2CCOCC2)c(Cl)c1,-4.73% (inactive),
CSCC(NS(=O)(=O)c1ccc(C)cc1)C(=O)O (stereo not drawn),0.292% (inactive),
COc1ccc(OCC(=O)Nc2cc(C)c(Cl)cc2OC)c([N+](=O)[O-])c1,0% (inactive),
C/C(=N\NC(=O)CNc1cccc2ccccc12)c1ccc(Br)s1,-2.25% (inactive),
COc1ccc2[nH]c(=S)cc(C)c2c1,,14.6 µM (active)
Cc1c(CN2CC[C@@H](N3CCN(c4ccccn4)CC3)[C@H](O)C2)[nH]c2ccc(F)cc12,19.3% (inactive),
Cc1nccn1-c1ccc(NC(=O)[C@H]2O[C@@H](n3cnc4c(N)ncnc43)[C@H](O)[C@@H]2O)cc1,-10.6% (inactive),

SMILES,"activity change, negative = cytotoxicity",Potency
COc1ccc2nc(-c3ccccn3)ccc2c1,-15.3% (inactive),
CCOc1ccc(S(=O)(=O)Nc2ccc(OC)nc2)cc1,-0.792% (inactive),
COc1ccc2c(c1)CCNC2Cc1ccc(OC)c(O)c1 (stereo not drawn),-11.2% (inactive),
CC1=C(C(=O)N(C)C)CC(CC(=O)NCCc2ccccn2)C(=O)N1CCC1=CCCCC1 (stereo not drawn),-2.02% (inactive),
CN(C)c1ccc(/C=C/c2c3ccccc3nc3ccccc23)cc1,2.13% (inactive),
COc1ccc(C)cc1N(CC(=O)N1CCCC1)S(=O)(=O)c1ccccc1,-5.7% (inactive),
CCNC(=O)C1(C)CCN(C(=O)c2ccccc2)C1 (stereo not drawn),1.66% (inactive),
O=C(Cc1ccccc1)NCc1ccc(F)cc1,8.39% (inactive),
COc1ccc(C(=O)NC(=S)NNC(=O)c2c(-c3ccccc3)noc2C)cc1,,6.51 µM (active)
CCc1nc2c(OCc3ccc(C(=O)OC)cc3)cccn2c1N(C)C(=O)C(C)C,0.64% (inactive),
Cc1ccc(Cn2c(=O)n(-c3ccc(C)cc3)c(=O)c3c2c2cc(C)ccc2n3C)cc1,21.8% (inactive),
CC1(C(=O)NCc2ccccc2)CSCC(=O)N1CCCN1CCOCC1 (stereo not drawn),-3.51% (inactive),
O=S(=O)(Nc1ccc2nc(-c3cccc(Cl)c3)oc2c1)c1ccccc1,2.99% (inactive),
Cc1ccc(Nc2c(-c3ccc(C)cc3)nc3cnccn23)cc1,9.35% (inactive),
COc1ccc(-n2nnnc2SCc2nc(N)nc(N3CCOCC3)n2)cc1,-2.46% (inactive),
Cc1ccc(-c2cnc(C(O)c3cccc(C)c3C)[nH]2)cc1 (stereo not drawn),0.531% (inactive),
COc1ccc(-c2nc3cnccn3c2NC2CCCCC2)cc1-c1cccc(Cl)c1,,14.6 µM (active)
O=C(Cc1cccs1)N1CCCC(c2nc(-c3ccc(S(=O)(=O)N4CCCC4)cc3)no2)C1 (stereo not drawn),,20.6 µM (active)
C=CCn1c(SCC(=O)NCc2ccccc2)nnc1-c1cc(Br)ccc1O,,11.6 µM (active)
Cc1nn(-c2ccccn2)c2c1C(c1ccncc1)C1=C(CC(C)(C)CC1=O)N2 (stereo not drawn),-6.62% (inactive),
Cc1cccc(C(=O)OCC(=O)Nc2sc3c(c2C#N)CCC3)c1,-0.263% (inactive),
CCCNC(=O)C1(C)CCCN(C(=O)c2cccc(OC(C)=O)c2C)C1 (stereo not drawn),3.99% (inactive),
CCc1nc2c(OCCOc3ccccc3)cccn2c1N(C)C(=O)c1cccs1,1.04% (inactive),
Nc1nc(N)c(N=O)c(N)n1,0.0458% (inactive),

SMILES,"activity change, negative = cytotoxicity",Potency
CN(c1ccccc1)S(=O)(=O)c1ccc(C(=O)NCc2cccnc2)cc1,-8.64% (inactive),
COc1ccc(NC(=O)C2Cc3c(-c4ccc5c(c4)OCO5)ccnc3O2)cn1 (stereo not drawn),,20.6 µM (active)
COc1cccc(NC(=O)CN(C)C(=O)/C=C/c2cc(OC)ccc2OC)c1,,10.3 µM (active)
CSc1ncc(Sc2ccccc2)c(C(=O)O)n1,0% (inactive),
Oc1ccccc1-c1nc2ccc(Cl)cn2c1Nc1ccc2c(c1)OCCO2,0.195% (inactive),
C[C@@H]1CN([C@H](C)CO)S(=O)(=O)c2ccc(C#C[C@@H](C)O)cc2O[C@@H]1CN(C)Cc1ccc(-c2ccccc2)cc1,-1.21% (inactive),
O=C(NCc1cccnc1)c1cccnc1Sc1ccc(Cl)cc1,,18.4 µM (active)
Cn1c(CNC(=O)C(C)(C)C)nc2ccccc21,-2.97% (inactive),
O=C(c1ccco1)N(Cc1cccs1)c1ccc(O)cc1,-11.9% (inactive),
FC(F)(F)c1cccc(N/N=C/c2ccccc2)c1,-6.67% (inactive),
CCN(CC)CCN(C(=O)c1ccc(S(=O)(=O)N2CCOCC2)cc1)c1nc2cc3c(cc2s1)OCCO3,-7.69% (inactive),
COc1ccc(-c2nc3ccc(Br)cn3c2Cc2ccc(C)cc2)cc1OC,11.7% (inactive),
O=CNc1cc(-c2ccc(C(=O)N3CCOCC3)cc2)cn2c(-c3ccc(F)cc3)cnc12,-18% (inactive),
Cc1nnc(SCC(=O)N2CCN(c3ccccc3)CC2)n1-c1ccccc1,-5.39% (inactive),
O=C1NC(=Nc2ccc(Cl)cc2)SC1Cc1cccc(Cl)c1Cl (stereo not drawn),-12.8% (inactive),
Cc1ccc(OCCCCN2CCCCC2)c(Br)c1,,16.4 µM (active)
COC(=O)[C@@]1(Cc2ccc(F)cc2)[C@H]2c3cc(C(=O)N4CCCC4)n(C[C@H](O)CO)c3C[C@H]2CN1C(=O)c1ccccc1,24.6% (inactive),
CC/C(C)=N/Nc1nc2sc3c(c2c(=O)[nH]1)CC(C)(C)OC3,0% (inactive),
S=c1[nH]nc(-c2cc(-c3ccccc3)n[nH]2)n1/N=C/c1c2ccccc2cc2ccccc12,3.84% (inactive),
CCCN(CC(=O)Nc1ccccc1OC)C(=O)CCC(=O)c1ccc(F)cc1,,10.3 µM (active)
O=C(NOCc1ccccc1)c1cccc([N+](=O)[O-])c1,-0.0129% (inactive),
COc1ccc(C(CCNCc2ccccc2F)c2ccc(F)cc2)cc1 (stereo not drawn),,14.6 µM (active)
Cc1cc(Cl)ccc1-c1nc(NCCN(C)C)nc2ccsc12,1.27% (inactive),
Cc1cc(C)cc(NC(=O)CSCc2cnn(-c3ccccc3)c2-n2cccc2)c1,,18.4 µM (active)

SMILES,"activity change, negative = cytotoxicity",Potency
Cn1ccc(NC(=O)Nc2ccc(Cl)cc2)n1,4.41% (inactive),
CC(=O)c1c(C)[nH]c(C(=O)COC(=O)c2cccs2)c1C,0% (inactive),
CC(=O)c1cccc(-c2cnc3c(NC=O)cc(-c4ccc(N5CCN(C)CC5)cc4)cn23)c1,1% (inactive),
Cc1ccc(NS(=O)(=O)c2ccc(N/N=C/c3ccccc3OCC(=O)O)c([N+](=O)[O-])c2)c(C)c1,11% (inactive),
CCOC(=O)COc1ccc([N+](=O)[O-])cc1,-5.01% (inactive),
COc1cc(/C=C2\Oc3ccc(C#Cc4ccc(O)cc4)cc3C2=O)cc(OC)c1,,7.31 µM (active)
COc1cc2c3c(c1)/C(=C1/SC(=S)NC1=O)C(=O)N3C(C)(C)C=C2C,,9.2 µM (active)
COc1ccc(OCCn2cc(C(=O)C3CCCCC3)c3ccccc32)cc1,-19% (inactive),
OC[C@@H]1CN(C2CCCC2)C[C@H](n2cnc3c(NC4CCC4)ncnc32)O1,19.1% (inactive),
NC(=O)c1ccccc1N(Cc1ccccc1)S(=O)(=O)c1ccccc1,0% (inactive),
CCCCn1nnnc1C(c1cccc(OC)c1OC)N1CCN(C/C=C/c2ccccc2)CC1 (stereo not drawn),14.1% (inactive),
COc1ccc(-n2nc3c(c2NC(=O)Cc2cccc(C)c2)CS(=O)C3)cc1 (stereo not drawn),-2.57% (inactive),
O=C1OCCOC2CCCc3oc(-c4ccccc4)c1c32 (stereo not drawn),29.6% (inactive),
CCS(=O)(=O)N1CCCC(C(=O)NCc2ccc(C)cc2)C1 (stereo not drawn),9.47% (inactive),
COc1ccc(C(C#N)=C2C=CC(=NO)c3ccccc32)cc1,,1.3 µM (active)
C=CCn1c(SCC(=O)NC(=O)Cc2ccccc2)nc2ccccc2c1=O,0% (inactive),
CN1OC[C@@H]2CN[C@H](c3ccc(-c4ccccc4)cc3)C[C@@H]21,-3.02% (inactive),
COc1ccc(C(C(=O)NC2CCCCC2)N(C(=O)Cc2c[nH]c3ccccc23)c2ccccc2)cc1OC (stereo not drawn),,23.1 µM (active)
O=C(C[C@H]1C[C@H]2c3cc(NS(=O)(=O)c4ccc(F)cc4)ccc3O[C@H]2[C@H](CO)O1)NCc1cc(F)ccc1F,5.71% (inactive),
Cc1ccc(NC(=O)Cn2sc3ccccc3c2=O)cc1,-4.65% (inactive),
CCOc1ccc(CCN2C(=S)N([C@@H](CC(C)C)CN3CCC[C@@H]3CN3C(=S)NC[C@@H]3Cc3ccc(O)cc3)C[C@@H]2CC(C)C)cc1,-22.3% (inactive),
